Where “and” joins values, the source holds several entries; their conditions need not be identical. Equal entries are not always repeated. Results filed as inconclusive are left out. Unmarked numbers belong to inactive results. Calls of active or inactive are those of the source. Calls come from the whole dose curve; as a rule, active = well fitted inhibition curve with a large enough effect; inconclusive = small, poorly fitted or top-dose-only effect; inactive = flat fitted curve, though single readings scatter. *1 amine or outer side, *2 acyl side, *3 side chain or, on linkers, in order; H or OH if unused. Where a SMILES comes first, the peptide text is derived from it. Bridges are numbered along the chain shown (N, C = ends). [ ]: non-standard residue; d: D form. The star is where a group is joined. ξ: configuration not given here. X5 = NC1=N[C@@H]([C@H](N[*:1])C(=O)[*:2])C[C@H](O)N1; ΔAla(Z-3-ureido) = NC(=O)N/C=C(\N)C(=O)O; d(aThr) = C[C@@H](O)[C@@H](N)C(=O)O; ξThr(3R) = C[C@@H](O)C(N)C(=O)O; β3hOrn = NCCC[C@H](N)CC(=O)*; X3 = CC[C@@H](C)CCCCC(=O)*; dDab = NCC[C@@H](N)C(=O)O; Dap = NC[C@H](N)C(=O)O
What follows are compounds tested on KB-3-1 (assay: Cytotoxic Profiling of Annotated Libraries Using Quantitative High-Throughput Screening (AID 1296008; note: nearly all actives have a fitted effect of over 60% in size)). Conditions: Five cell lines viability, CellTiter-Glo ATP luminescence, 48-72 h; max response: stronger effect = lower value.
Outline: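 Cells exposed to compounds for 48 or 72 hr at 37 degrees Celsius. Viability read as ATP-coupled luminescence with CellTiter-Glo after 10 min at room temperature.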
% is set by controls: 0 for no effect and ±100 for the full control effect; potency is the fitted concentration of half-maximal effect.

SMILES | max response | Potency
CO/N=C(\C(=O)N[C@@H]1C(=O)N2C(C(=O)O)=C(CSc3nnnn3C)CS[C@H]12)c1csc(N)n1 | -10.7% | –
Cn1nnnc1SCC1=C(C(=O)O)N2C(=O)[C@@H](NC(=O)[C@H](O)c3ccccc3)[C@H]2SC1 | 8.48% | –
CC[C@H]1OC(=O)[C@H](C)[C@@H](O[C@H]2C[C@@](C)(OC)[C@@H](O)[C@H](C)O2)C(C)[C@@H](O[C@@H]2O[C@H](C)C[C@H](N(C)C)[C@@H]2O)[C@](C)(OC)C[C@@H](C)C(=O)[C@H](C)[C@@H](O)[C@]1(C)O (stereo partly drawn) | -4.62% | –
CC[C@@H](C)CCCCC(=O)N[C@H](CCN)C(=O)N[C@@H](C(=O)N[C@H](CCN)C(=O)N[C@@H]1CCNC(=O)C([C@@H](C)O)NC(=O)[C@@H](CCN)NC(=O)[C@@H](CCN)NC(=O)[C@@H](CC(C)C)NC(=O)[C@@H](Cc2ccccc2)NC(=O)[C@@H](CCN)NC1=O)[C@@H](C)O (stereo partly drawn) (X3-[dDab][d(aThr)][dDab][dDab][dDab][dF][dL][dDab][dDab][ξThr(3R)]; lactam 4-C) | 15.7% | –
CCCC(CCC)C(=O)OC1C[C@H]2CC[C@@H](C1)[N+]2(C)C (stereo partly drawn) | 11.2% and 16.2% | –
O=P(O)(O)CP(=O)(O)O | -3.6% | –
CCC[C@@H]1C[C@@H](C(=O)N[C@@H]([C@H]2O[C@H](SC)[C@H](O)[C@@H](O)[C@H]2O)[C@H](C)Cl)N(C)C1 | 4.39% | –
Nc1nc(=O)n([C@@H]2CS[C@H](CO)O2)cc1F | 6.08% | –
Cc1ncc(C[n+]2csc(CCO)c2C)c(N)n1 | -14.6% | –
CCOC(=O)c1cc(-c2ccccc2)nc2ccc(C)cc12 | 3.5% | –
Cc1cccc(C)c1NC(=O)C1CCCCN1C (stereo not drawn) | -1.09% | –
CC1CS(=O)(=O)CCN1/N=C/c1ccc([N+](=O)[O-])o1 (stereo not drawn) | 1.84% | –
CO/N=C(\C(=O)N[C@@H]1C(=O)N2C(C(=O)O)=C(C[N+]3(C)CCCC3)CS[C@H]12)c1csc(N)n1 | 2.85% | –
CC(C)[C@@H]1CC[C@@H](C)C[C@H]1O | -7.15% | –
Nc1nc2c(c(=O)[nH]1)N(C=O)C(CNc1ccc(C(=O)N[C@@H](CCC(=O)O)C(=O)O)cc1)CN2 (stereo partly drawn) | 0.559% | –
C=CCCCCCCCCC(=O)OC | 9.89% | –
COc1ccc(/C=N/NC(=O)c2ccncc2)c(C(=O)O)c1OC | -1.02% | –

SMILES | max response | Potency
CN(C)c1ccc(C(=C2C=CC(=[N+](C)C)C=C2)c2c(O)c(S(=O)(=O)[O-])cc3cc(S(=O)(=O)O)ccc23)cc1 | – | 14.6 µM (active)
CN(C)C=Nc1c(I)cc(I)c(CCC(=O)O)c1I | 0.601% | –
COc1ccc2cc([C@H](C)CO)ccc2c1 | 0.171% | –
COC(=O)CCC[N+](C)(C)C | -6.27% | –
CCCCCCCCCCCC(=O)N(CCO)CCO | -11.5% | –
CCCC(=O)O | 2.03% | –
CN1C(=O)C[C@@H](C(=O)N[C@@H](Cc2cnc[nH]2)C(=O)N2CCC[C@H]2C(N)=O)NC1=O | 5.84% | –
CC(C)CCCC(C)NC(C)C (stereo not drawn) | 0.846% | –
C=C1c2c(Cl)ccc(O)c2C(O)=C2C(=O)[C@]3(O)C(O)=C(C(N)=O)C(=O)[C@@H](N(C)C)[C@@H]3[C@@H](O)[C@H]12 | 7.79% | –
O=C1NC(=O)[C@H]2[C@@H]1[C@@H]1C=C[C@H]2C1 | -8.53% | –
Nc1nc(NC2CC2)c2ncn([C@@H]3C=C[C@@H](CO)C3)c2n1 | 3.44% | –
C[C@H](CCC(=O)O)[C@H]1CC[C@H]2[C@@H]3CC[C@@H]4C[C@H](O)CC[C@]4(C)[C@H]3C[C@H](O)[C@]12C | -0.187% | –
COc1ccc(/C=C/C(=O)O)cc1 | -11.7% | –
CC(=O)[C@H]1CC[C@H]2[C@@H]3C=CC4=CC(=O)CC[C@@]4(C)[C@H]3CC[C@]12C | -2.63% | –
CCCCC(CC)COS(=O)(=O)O (stereo not drawn) | -16.9% | –
NCCC[C@H](N)CC(=O)N[C@H]1CNC(=O)[C@H]([C@H]2C[C@H](O)NC(N)=N2)NC(=O)/C(=C/NC(N)=O)NC(=O)[C@H](CO)NC(=O)[C@H](CO)NC1=O (β3hOrn-[Dap]SS[ΔAla(Z-3-ureido)][X5]; lactam 1-C) | -0.188% | –

Source: PubChem BioAssay (NCATS)
